# Inconclusive results are not listed. Unmarked numbers belong to inactive results. Activity calls are given as the source filed them. Calls come from the whole dose curve; as a rule, active = well fitted cell-killing curve with a large enough effect in the repeat runs; inconclusive = weak or mixed curves, or effect the other way; inactive = flat fitted curve, though single readings scatter.
# Experiment: cAMP Responsive Elements (CRE) small molecule antagonists, cell-based qHTS assay: qHTS cell viability counter screen (AID 2060913); note: nearly all actives have a fitted effect of over 40% in size
# Conditions: CRE-bla HEK293T viability, CellTiter-Glo luminescence, 5 h; series mostly up to 92.4 µM; viability change, negative = cytotoxic: at the top concentration
# How it was run: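 Cytotoxicity read in the same wells as the CRE-bla HEK293T antagonist assay: after 3 h compound with 0.25 uM NKH477 final and 2 h beta-lactamase substrate, CellTiter-Glo luminescence measured.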
# % is set by controls: 0 for no effect and ±100 for the full control effect; potency is the fitted concentration of half-maximal effect.
Structure (SMILES),"viability change, negative = cytotoxic",Potency
COc1cc2c(cc1OC)-c1cc3ccc(OC)c(OC)c3c[n+]1CC2,-7.49%,
NS(=O)(=O)c1cc2c(cc1Cl)NC(CC1CCCC1)NS2(=O)=O (stereo not given),3.89% [at 42.5 µM],
CC1CCC(C(C)CS)CC1S (stereo not given),-0.615%,
CC(=O)OCC[N+](C)(C)C,-1.9% [at 42.5 µM],
CCc1ccccc1CC,,inactive
Cc1nc(C)nc(N2C[C@@H](C)N(c3ccnc([C@@H](C)O)n3)[C@@H](C)C2)n1,3.23% [at 42.5 µM],
CCCCC(CC)COC(=O)c1ccc(C(=O)OCC(CC)CCCC)cc1 (stereo not given),,inactive
COc1cc2c(Nc3ccc(Br)cc3F)ncnc2cc1OCC1CCN(C)CC1,-0.808% [at 42.5 µM],
Cc1cc(C)c(C)cc1C,,inactive
C[C@@H]1CN(c2c(F)c(N)c3c(=O)c(C(=O)O)cn(C4CC4)c3c2F)C[C@H](C)N1,-4.19% [at 18.9 µM],
Cc1cc(C)n(CO)n1,-4.28%,
Cc1cc(N)n(-c2ccccc2)n1,-0.16%,
CC(C)(C)c1n[nH]c(=S)n(N)c1=O,2.23%,
CCCCCCCCCCCCCCBr,19.2%,
Nc1c2c(nc3c1CCC3)CCCC2,-2.48% [at 42.5 µM],
O=C1CN(/N=C/c2ccc([N+](=O)[O-])o2)C(=O)N1,-11% [at 42.5 µM],
C=C(C)CS(=O)(=O)O,0.227%,
CCN(CC)CCSC(=O)C(c1ccccc1)c1ccccc1,11% [at 42.5 µM],
Cc1c(I)c(=O)n(-c2ccccc2)n1C,-1.52% [at 42.5 µM],
CC(C)(C)c1cc(CCC(=O)OCCSCCOC(=O)CCc2cc(C(C)(C)C)c(O)c(C(C)(C)C)c2)cc(C(C)(C)C)c1O,8.95% [at 42.5 µM],

Structure (SMILES),"viability change, negative = cytotoxic",Potency
O=C1N(c2ccccc2)c2ccccc2C1(Cc1ccncc1)Cc1ccncc1,-0.0861% [at 42.5 µM],
CN(C)CCCNCCC#N,2.28%,
CC(C)(C)c1cc(C=O)cc(C(C)(C)C)c1O,3.67% [at 42.5 µM],
CCCCCCCCCCCC(C)=O,3.61%,
CC(=O)c1ccc2c(c1)N(CCCN(C)C)c1ccccc1S2,-0.188% [at 42.5 µM],
C/C(Cl)=C/CCl,6.14%,
Cc1c(C)c2c(c(C)c1O)CC[C@@](C)(CCC[C@H](C)CCC[C@H](C)CCCC(C)C)O2,-3.52%,
Cc1ccc(N)c([N+](=O)[O-])c1,,inactive
CCCCCCCC[N+](CCCCCCCC)(CCCCCCCC)CCCCCCCC,,19.3 µM (active)
OCCOCC#CCOCCO,5.16%,
C=C[Si](OCCOC)(OCCOC)OCCOC,,inactive
CCn1c2ccccc2c2cc([N+](=O)[O-])ccc21,-8.03%,
Cc1cc(C2(c3cc(C)c(O)cc3C)OS(=O)(=O)c3ccccc32)c(C)cc1O,,inactive
C[C@@H]1CN(CCCn2c3ccccc3c3ccccc32)C[C@H](C)N1,-7.57% [at 42.5 µM],
CCCCOC(=O)c1ccc(N)cc1,,inactive
CCCCO,5.29%,
CC(=O)Nc1cccc(O)c1,,inactive
CCN(CC)c1cccc(O)c1,-17.3%,
C/C=C/C=C/C(=O)O,,inactive
CCCCC/C=C/CC1CC(=O)OC1=O (stereo not given),4.73%,

# Reference: PubChem BioAssay (Tox21)
